Bioassay records from PubChem BioAssay.
AI-2 QS modul: Vibrio harveyi AI-2 quorum sensing modulation; Vibrio harveyi JMH597 AI-2 luminescence/OD600 ratio, 9 h; stronger effect = lower value; strain lacks LuxN and CqsS sensors; 0 = neutral-control median; activity change, % at 7.5 µM; 300,000 tested, 0.4% active; AID 2094; in the data active = activity change below about -75%, passing the limit was not always enough; inconclusive = no clear call, values can overlap the other calls;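 note: luminescence divided by OD600 gain over 9 h not by final OD600 alone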
ARNT-TACC3 inh: disrupts binding between human ARNT and TACC3 | 390,000 tested, 0.66% active | inhibition, % at 9.99 µM | AlphaScreen His-ARNT PAS-B/GST-TACC3 binding, luminescence; TACC3 fragment carries E629A point mutation | Q9Y6A5;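 active = mean inhibition of replicates at least 50% and at least half of replicates each reaching 50%; inconclusive = half or more replicates reach 50% but mean below 50%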
A1 inh: inhibitors of the anti-apoptotic protein A1, read as caspase activation; MEF A1-2A-BIM cells, Caspase-Glo 3/7 luminescence, 3 h; percent of clofoctol response, vehicle zero; caspase activation, % (no concentration beside the values); 330,000 tested, 0.066% active; AID 2462;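 active = over half of replicate activation scores above 10%, or exactly half above 10 with the replicate mean above 10; inconclusive = replicate mean below 10 yet half the replicates above 10; inactive = over half of replicates below 10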
SUMO Mot1 rescue: SUMOylation pathway inhibition by Mot1-301 growth rescue | S. cerevisiae Mot1-301 growth rescue, ATP luminescence, 38.5C; percent above DMSO median, 100 means doubled | 320,000 tested, 1% active | growth rescue, % at 18.8 µM;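 active = every valid replicate shows activation above 250% relative to neutral control wells; inactive = the rest, any valid replicate at or below 250%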
aDG glyco act: increases alpha dystroglycan glycosylation; Pro5-aDG cells, alpha-DG glycosylation AlphaScreen (IIH6); 0% Pro5, 100% B10-LARGE cell signal; activation, % at 10 µM; 360,000 tested, 0.22% active;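 active = activation of at least 8% versus controls, or a plate z-score of at least 8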;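 note: Pro5 are CHO cells carrying HIG-tagged alpha-DG that lacks glycosylation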
ARNT Alpha ctr-1: counter-screen for ARNT/TACC3 inhibitors: AlphaScreen artifacts; shares compounds with ARNT-TACC3 inh; His-ARNT PASB-GST AlphaScreen artifact counter-screen, luminescence; AC50, µM (series often up to 68 µM); 1,200 tested, 50% active;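 active = every separate test run was called active for a drop in luminescence, with AC50 within twice the top valid dose, actives reach about 71 µM in these data; inconclusive = the separate test runs disagree in their calls; inactive = all runs inactive, including signal change in the wrong direction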
ARNT Alpha ctr-2: produces AlphaScreen artifacts in ARNT-TACC3 counter-screen; Dual-tagged His-ARNT PASB-GST AlphaScreen artifact counter-screen; AC50, µM; shares compounds with ARNT-TACC3 inh; 45 tested, 70% active;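 active = luminescence drop, with half-maximal potency fitted within twice the sample's top valid dose, cut at about 70 µM in these data; inactive = the rest, including signal moving the wrong way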
Numbers stand for hits; 0 = inactive; ? = inconclusive; - = not tested or not shown. Sampled rows, rich in hits. Any-hit rate of the full collection: about 1.8%.

SMILES	AI-2 QS modul	ARNT-TACC3 inh	A1 inh	SUMO Mot1 rescue	aDG glyco act	ARNT Alpha ctr-1	others
COc1ccc(NC(=O)/C(C#N)=C\c2cc(C)n(-c3ccc4c(c3)OCO4)c2C)cc1	0	0	0	0	0	-
O=C(C(=O)N1CCN(c2ccccc2)CC1)c1cccc(Br)c1	-	-	-	-	0	-
Cc1cc(C)n(-c2nc3c(c(=O)[nH]c(=O)n3C)n2CC(O)c2ccccc2)n1 (stereo not given)	0	0	0	0	0	-
O=c1cc(N/N=C/c2ccccc2)[nH]c(=O)[nH]1	0	20.3	0	0	0	0
O=C(Oc1ccc2c(=O)c(Cl)coc2c1)c1cccnc1	0	0	0	0	0	-
O=C(CSc1ccc(-c2ccccn2)nn1)c1ccccc1	0	74.6	0	0	0	14.7µM
COC(=O)[C@@H]1[C@@H](CO)[C@@H]2Cn3c(ccc(-c4cccnc4)c3=O)[C@@H]2N1Cc1ccccc1F	-	0	-	-	-	-
CCCCc1c(-c2cccc(OC)c2)ncn1CCc1ccccc1OC	-	-	-	-	0	-
COc1ccc(C(=O)Nc2ccccn2)cc1S(=O)(=O)N1CCOCC1	0	0	0	0	0	-
O=C(NC[C@H]1[C@H](c2ccccc2)[C@@H](CO)N1Cc1ccccn1)C1CCCC1	-	0	-	-	-	-
CN(Cc1ccccn1)Cc1nc(COc2ccccc2)no1	0	0	0	0	0	-
O=C(CNCc1ccccn1)Nc1cc(C(F)(F)F)ccc1N1CCOCC1	0	58.0	0	0	0	0
O=C(C1CCOCC1)N1CC[C@@H]2[C@H](CO)Nc3ccc(Br)cc3[C@@H]21	-	0	-	-	-	-
Cc1ccc(S(=O)(=O)N(C)C[C@@H]2Oc3ncc(C#Cc4ccccc4)cc3C(=O)N([C@H](C)CO)C[C@@H]2C)cc1	-	0	-	-	-	-
COc1ccc(NC(=O)N[C@@H]2CC[C@H](CCn3cc(-c4ccccn4)nn3)O[C@@H]2CO)cc1	-	62.8	-	-	-	50.5µM
O=C(CSc1ccc2nnc(-c3ccccn3)n2n1)Nc1ccc(F)cc1F	0	53.0	0	0	0	0
C#CCOCCOCCOCCNc1nc(N2CCN(C(=O)Cn3cc(CCCCN)nn3)CC2)nc(N2CCN(C(=O)[C@H](CCCCN)n3cc(CCCC)nn3)CC2)n1	-	32	0	0	0	0
Cc1[nH][nH]c(=O)c1C(c1ccc(-c2ccc(Cl)c(C(=O)O)c2)o1)c1c(C)[nH][nH]c1=O	-	0	-	-	0	-
C[C@@H]1CN([C@@H](C)CO)C(=O)CCCn2nncc2CO[C@H]1CN(C)C(=O)Nc1ccccc1	-	0	-	-	-	-
COCCN=c1scc(-c2ccccc2)n1/N=C/c1c[nH]c2ccccc12	0	0	0	0	0	-
COc1ccc(Cn2nnnc2CN2CCCCCC2)cc1	0	0	0	0	0	-
OC1COC(OCC2OC(OCc3ccccc3)C(O)C(O)C2O)C(O)C1O (stereo not given)	0	0	0	0	0	-
c1ccc(-c2nnc(-c3ccccn3)nc2NCCCN2CCOCC2)cc1	-	-	-	-	-	1.1µM
C=C1c2cccc(O)c2C(=O)C2C(=O)[C@]3(O)C(=O)C(C(N)=O)C(=O)[C@@H](N(C)C)[C@@H]3[C@@H](O)[C@H]12 (stereo not given in full)	-	54.3	-	-	0	0
NS(=O)(=O)c1ccc(CCNC(=O)c2ccc3c(c2)OCO3)cc1	0	41	0	0	0	0
SMILES	AI-2 QS modul	ARNT-TACC3 inh	A1 inh	SUMO Mot1 rescue	aDG glyco act	ARNT Alpha ctr-1	others
C#CCOCCOCCOCCNc1nc(N2CCN(C(=O)C([C@@H](C)O)n3cc([C@@H](N)CCCCN)nn3)CC2)nc(N2CCN(C(=O)C([C@@H](C)O)n3cc([C@@H](N)CCCCN)nn3)CC2)n1 (stereo not given in full)	-	60	0	0	0	0
Cc1ccccc1Nc1nnc(SCC(=O)NC(=O)NCc2ccco2)s1	0	62.4	0	0	0	0
O=C(CSc1ccc(-c2ccccn2)nn1)N1CCCC1	0	84.9	0	0	0	48.1µM	ARNT Alpha ctr-2=23.2
CO[C@H]1CC[C@@H]2CCN(C)C(=O)C[C@H](c3ccccc3)CN(C)C(=O)c3cccc(C#N)c3OC[C@H]1O2	-	0	-	-	-	-
CC(C)(C)c1ccc(OCCNC(=O)c2ncn[nH]2)cc1	0	76.8	?	0	0	0
CO[C@H]1CN(C)C(=O)c2cc(NC(=O)Nc3ccc(Cl)cc3)ccc2OC[C@H](C)N(C(=O)Nc2c(C)noc2C)C[C@@H]1C	-	0	-	-	-	-
